Reference: PubChem BioAssay (EPA / NIEHS)
Values joined by “and” are separate entries in the source; they are usually repeats but may differ in a detail not shown here. Identical values can stand only once. More than one record can exist for a structure, and the calls need not agree. Active and inactive are the calls of the source. How the source made its calls: active means hit-call score of the fitted dose curve at least 0.9, where 1 is the maximum; inactive means score below 0.9.

Tests used:
[1] = read-out: Vascular endothelial growth factor receptor 2 (Homo sapiens) (UniProt P35968); assay: BSK_4H_VEGFRII: BioMAP Diversity Plus: 4H Assay for Vascular endothelial growth factor receptor 2 (VEGFR2) Biomarker Activity (AID 2283031); details: primary human endothelial cells (HUVEC); actives raise or lower the signal
Summary of the method: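 Primary human umbilical vein endothelial cells (4H system), 24 h exposure; cell-surface VEGFR2 measured by ELISA. Bidirectional fitting versus DMSO; cytotoxicity checked in parallel by SRB total-protein staining.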

[2] = read-out: Human Leukocyte Antigen - DR isotype (HLADR), HLA-DRA (gene 3122); assay: BSK_BE3C_HLADR: BioMAP Diversity Plus: BE3C Assay for Human Leukocyte Antigen - DR isotype (HLADR) Biomarker Activity (AID 2283032); details: primary human bronchial epithelial cells; actives raise or lower the signal
Summary of the method: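 Human primary bronchial epithelial cells in the BE3C system were exposed to chemicals for 24 h, after which HLA-DR levels were quantified by ELISA. Activity was fitted bidirectionally, gain or loss of signal, against DMSO as negative control and baseline.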

[3] = read-out: Vascular cell adhesion molecule 1 (VCAM1), VCAM1 (gene 7412); assay: BSK_4H_VCAM1: BioMAP Diversity Plus: 4H Assay for Vascular cell adhesion molecule 1 (VCAM1) Biomarker Activity (AID 2283033); details: primary human endothelial cells (HUVEC); actives raise or lower the signal
Summary of the method: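 Primary human umbilical vein endothelial cells were exposed to chemicals for 24 h, after which VCAM-1 was quantified by ELISA. Responses were fitted bidirectionally against DMSO as negative control and activity baseline.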

[4] = read-out: Interferon-gamma inducible Protein 10 (IP10), CXCL10 (gene 3627); assay: BSK_BE3C_IP10: BioMAP Diversity Plus: BE3C Assay for Interferon-gamma inducible Protein 10 (IP10) Biomarker Activity (AID 2283034); details: primary human bronchial epithelial cells; actives raise or lower the signal
Summary of the method: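 Human primary bronchial epithelial cells were exposed to chemicals for 24 hours, after which IP-10 levels were measured by ELISA. Data were fitted bidirectionally against DMSO, which served as the negative control and activity baseline.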

[5] = read-out: Monokine induced gamma interferon (MIG), CXCL9 (gene 4283); assay: BSK_BE3C_MIG: BioMAP Diversity Plus: BE3C Assay for Monokine induced gamma interferon (MIG) Biomarker Activity (AID 2283035); details: primary human bronchial epithelial cells; actives raise or lower the signal
Summary of the method: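 ELISA read-out of MIG in human lung bronchial epithelial primary cultures, 24 h post-dosing. Bidirectional curve fit vs DMSO baseline.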

[6] = read-out: Transforming growth factor beta 1 (TGFb1), TGFB1 (gene 7040); assay: BSK_BE3C_TGFb1: BioMAP Diversity Plus: BE3C Assay for Transforming growth factor beta 1 (TGFb1) Biomarker Activity (AID 2283036); details: primary human bronchial epithelial cells; actives raise or lower the signal
Summary of the method: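 Human primary bronchial epithelial cells (BE3C system) were dosed with chemical and TGF-b1 levels measured by ELISA at 24 h. Activity was fitted bidirectionally relative to DMSO negative control as baseline.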

[7] = read-out: Plasminogen activator inhibitor-1 (PAI1), SERPINE1 (gene 5054); assay: BSK_BE3C_PAI1: BioMAP Diversity Plus: BE3C Assay for Plasminogen activator inhibitor-1 (PAI1) Biomarker Activity (AID 2283037); details: primary human bronchial epithelial cells; actives raise or lower the signal
Summary of the method: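 Human primary bronchial epithelial cells were exposed to chemical for 24 h, then PAI-1 was quantified by ELISA. Activity was fitted bidirectionally relative to the DMSO negative control baseline.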

[8] = read-out: urokinase plasminogen activator (uPA), PLAU (gene 5328); assay: BSK_BE3C_uPA: BioMAP Diversity Plus: BE3C Assay for urokinase plasminogen activator (uPA) Biomarker Activity (AID 2283038); details: primary human bronchial epithelial cells; actives raise or lower the signal
Summary of the method: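 Primary human bronchial epithelial cells, uPA measured by ELISA 24 h after dosing. Bidirectional change relative to DMSO; cytotoxicity checked in parallel cultures by sulforhodamine B total-protein staining.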

[9] = read-out: Urokinase-type plasminogen activator receptor (uPAR), PLAUR (gene 5329); assay: BSK_BE3C_uPAR: BioMAP Diversity Plus: BE3C Assay for Urokinase-type plasminogen activator receptor (uPAR) Biomarker Activity (AID 2283039); details: primary human bronchial epithelial cells; actives raise or lower the signal
Summary of the method: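 Primary human bronchial epithelial cells were dosed with chemical and harvested 24 h later; uPAR was quantified by ELISA. Activity was fitted bidirectionally against DMSO as negative control and baseline.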

[10] = read-out: Interleukin-6 (IL6), IL6 (gene 3569); assay: BSK_CASM3C_IL6: BioMAP Diversity Plus: CASM3C Assay for Interleukin-6 (IL6) Biomarker Activity for (AID 2283040); details: primary human coronary artery smooth muscle cells; actives raise or lower the signal
[11] = read-out: Tissue plasminogen activator (tPA), PLAT (gene 5327); assay: BSK_BE3C_tPA: BioMAP Diversity Plus: BE3C Assay for Tissue plasminogen activator (tPA) Biomarker Activity (AID 2283041); details: primary human bronchial epithelial cells; actives raise or lower the signal
Summary of the method: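 Human primary bronchial epithelial cells were dosed with chemical and tPA biomarker levels measured by ELISA 24 hours later. Activity was fitted bidirectionally against DMSO as negative control and baseline.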

[12] = read-out: Interleukin-8 (IL8), CXCL8 (gene 3576); assay: BSK_CASM3C_IL8: BioMAP Diversity Plus: CASM3C Assay for Interleukin-8 (IL8) Biomarker Activity (AID 2283042); details: primary human coronary artery smooth muscle cells; actives raise or lower the signal;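 further: IL-8 protein level quantified by ELISA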
[13] = read-out: Human Leukocyte Antigen - DR isotype (HLADR), HLA-DRA (gene 3122); assay: BSK_CASM3C_HLADR: BioMAP Diversity Plus: CASM3C Assay for Human Leukocyte Antigen - DR isotype (HLADR) Biomarker Activity (AID 2283043); details: primary human coronary artery smooth muscle cells; actives raise or lower the signal;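 further: cell-surface HLA-DR protein level quantified by ELISA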
[14] = read-out: Macrophage colony-stimulating factor (MCSF), CSF1 (gene 1435); assay: BSK_CASM3C_MCSF: BioMAP Diversity Plus: CASM3C Assay for Macrophage colony-stimulating factor (MCSF) Biomarker Activity (AID 2283044); details: primary human coronary artery smooth muscle cells; actives raise or lower the signal;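 further: M-CSF protein amount quantified by ELISA after 24 h exposure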
[15] = read-out: Low-density lipoprotein receptor (LDLR), LDLR (gene 3949); assay: BSK_CASM3C_LDLR: BioMAP Diversity Plus: CASM3C Assay for Low-density lipoprotein receptor (LDLR) Biomarker Activity (AID 2283045); details: primary human coronary artery smooth muscle cells; actives raise or lower the signal;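 further: LDLR protein level on the cell surface quantified by ELISA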
[16] = read-out: Monocyte Chemoattractant Protein-1 (MCP1), CCL2 (gene 6347); assay: BSK_CASM3C_MCP1: BioMAP Diversity Plus: CASM3C Assay for Monocyte Chemoattractant Protein-1 (MCP1) Biomarker Activity (AID 2283046); details: primary human coronary artery smooth muscle cells; actives raise or lower the signal;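 further: MCP-1 level quantified by ELISA 24 h after dosing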
[17] = BSK_CASM3C_Proliferation: Cell Proliferation Assessment in the BioMAP Diversity Plus: CASM3C Assay (AID 2283047); details: primary human coronary artery smooth muscle cells;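 further: sulforhodamine B total protein stain as relative cell number at 560 nm; sub-confluent cells exposed 48 h before staining; fitted both ways against DMSO so gain or loss of cell number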
[18] = read-out: Monokine induced gamma interferon (MIG), CXCL9 (gene 4283); assay: BSK_CASM3C_MIG: BioMAP Diversity Plus: CASM3C Assay for Monokine induced gamma interferon (MIG) Biomarker Activity (AID 2283048); details: primary human coronary artery smooth muscle cells; actives raise or lower the signal;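 further: MIG protein level measured by ELISA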
[19] = read-out: serum amyloid A (SAA), SAA1 (gene 6288); assay: BSK_CASM3C_SAA: BioMAP Diversity Plus: CASM3C Assay for serum amyloid A (SAA) Biomarker Activity (AID 2283049); details: primary human coronary artery smooth muscle cells; actives raise or lower the signal;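 further: SAA protein level quantified by ELISA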
[20] = BSK_CASM3C_SRB: Viability Assessment in the BioMAP Diversity Plus: CASM3C Assay (AID 2283050); details: primary human coronary artery smooth muscle cells;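 further: total protein by SRB staining as cytotoxicity measure in parallel cultures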

Measured: AC50

OCCCl
inactive: all assays above

O=C1CCCO1
inactive: all assays above

CN(C)C(=O)Nc1ccc(Cl)cc1
inactive: all assays above

Nc1ccc(Cc2ccc(N)cc2)cc1
inactive: all assays above

CCNS(=O)(=O)C(F)(F)C(F)(F)C(F)(F)C(F)(F)C(F)(F)C(F)(F)C(F)(F)C(F)(F)F
active: [2] 5.32 µM and 36.7 µM and 30 µM | [3] 19.3 µM and 16.9 µM and 25.2 µM | [4] 13.9 µM and 21.1 µM and 14 µM | [5] 44.4 µM and 29.5 µM | [7] 19.3 µM and 4.88 µM and 4.37 µM | [8] 41.5 µM | [9] 21.2 µM and 30 µM | [11] 13 µM | [12] 17 µM | [13] 8.6 µM
inactive: [1] | [5] | [8] | [9] | [10] | [11] | [12] | [13] | [14] | [15] | [16] | [17] | [18] | [19] | [20]

C[C@]12C=CC3=C4CCC(=O)C=C4CC[C@H]3[C@@H]1CC[C@@H]2O
active: [4] 29.2 µM | [10] 13 µM | [11] 3.97 µM
inactive: all other assays above
